The supplement of paper PMC6555819

How the values were obtained:
Assay in all cases: PBM binding z-score (relative to random genomic background probes); higher = stronger binding; sequences stand for … in GC…GCGATTGACAGCGTAGAATGAAGG
[1] = test system: FXR:RXRa (NR concentration 270 nM, RXRa partner concentration 90 nM)
Summary of the method: (§1)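 Scanned fluorescence from custom Agilent 4×180K protein-binding microarrays was regression-normalized. Binding z-scores use random background probes as reference. Ligand-free nuclear receptor dimers were incubated on the arrays for 1 h and detected with antibodies against each partner (one per run).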

[2] = test system: LXRa:RXRa (NR concentration 270 nM, RXRa partner concentration 90 nM)
Summary of the method: as §1

[3] = test system: LXRa homodimer (NR concentration 270 nM)
Summary of the method: as §1

[4] = test system: LXRb:RXRa (NR concentration 270 nM, RXRa partner concentration 90 nM)
Summary of the method: as §1

[5] = test system: LXRb homodimer (NR concentration 270 nM)
Summary of the method: as §1

[6] = test system: PPARa:RXRa (NR concentration 270 nM, RXRa partner concentration 90 nM)
Summary of the method: as §1

[7] = test system: PPARg:RXRa (NR concentration 180 nM, RXRa partner concentration 90 nM)
Summary of the method: as §1

[8] = test system: PPARg:RXRa 270nM:90nM, anti-RXR (NR concentration 270 nM, RXRa partner concentration 90 nM)
Summary of the method: as §1

[9] = test system: PPARg:RXRa 30nM:10nM, anti-RXR (NR concentration 30 nM, RXRa partner concentration 10 nM)
Summary of the method: as §1

[10] = test system: PPARg:RXRa 90nM:30nM, anti-RXR (NR concentration 90 nM, RXRa partner concentration 30 nM)
Summary of the method: as §1

Sequence | PBM binding z-score [1] | PBM binding z-score [2] | PBM binding z-score [3] | PBM binding z-score [4] | PBM binding z-score [5] | PBM binding z-score [6] | PBM binding z-score [7] | PBM binding z-score [8] | PBM binding z-score [9] | PBM binding z-score [10]
CATACAGGGCCAGCTAGGCCAGAGTAGGGACGGC | -0.56 | -0.822 | -0.918 | -1.15 | -0.413 | -0.817 | 0.311 | -0.829 | -0.392 | -1
AATACAGGGTCATCGGAGGCCAGAGTACGCACAG | 7.32 | 6.52 | 2.37 | 4.98 | 1.28 | 6.1 | 6.72 | 6.12 | 2.64 | 4.8
TCTCGGAGGACACGAAAGGTCAGGGCTCGACATC | 3.31 | 3.84 | 3.08 | 3.5 | 0.0689 | 3.95 | 1.6 | 2.91 | 2.57 | 2.76
CAAACTAGGTCACGTAAGGTCAAAGTCGAATGAC | 6.98 | 8.26 | 7.28 | 7.56 | 2.27 | 6.49 | 10.1 | 8.07 | 6.4 | 8.05
CCTAGCAGGCCAACCTGGGTCACTCAAGGCTTGA | 1.14 | 1.36 | -0.307 | 1.16 | -1.09 | 2.05 | 0.131 | 0.239 | -0.969 | -0.0466
GGAACAAGGGCATTCGAGTTGATAGCATGGCGAT | 1.63 | 1.37 | 0.0326 | 0.349 | -0.333 | 1.16 | 0.807 | 0.531 | -0.0599 | 0.199
TAGCCTAGGTCATGGGCCAATATACCACGCGAAC | 4.48 | 3.55 | 0.401 | 2.56 | 0.00748 | 4.3 | 4.22 | 3.93 | 1.34 | 2.91
GCGACTGGGGCACCAGCAGGTTACCATAACTTAA | -0.545 | -0.382 | -0.495 | 0.0821 | -1.41 | 1.05 | 1.55 | 1.44 | -0.582 | 0.564
GCTAGTAGTTGAAAGGGCAACCGAATGATTCTCG | 0.181 | 0.507 | 0.0629 | 0.605 | -0.496 | 2.52 | 4.19 | 5.71 | 4.3 | 5.8
TCTGCTAGGTCAGTTGGTCAGCTGACGAGCTGCC | 0.985 | 0.585 | -0.512 | 0.147 | 0.278 | 1.34 | 0.32 | 1.68 | 1.08 | 0.992
CAAACTAGGTCACCGGAACGTCAAAGTCCGCATG | 4.29 | 3.3 | 0.469 | 2.42 | 0.773 | 5.75 | 8.87 | 7.2 | 4.82 | 6.94
CAAACTAGGTCAAGTGGTCAAAGTCCGCTTCCCG | 4.81 | 3.79 | 1.15 | 2.42 | 0.597 | 5.45 | 8.38 | 7.13 | 5.18 | 6.97
CCTACTGGGCCCTCAGGTCATTGATATCAACGTT | 0.913 | 0.734 | 0.835 | 1.2 | -0.368 | 1.5 | 0.069 | 1.15 | -0.276 | 0.433
GCTAGTTGGTCAGTAAAAGGTAACACACCGGTCG | 0.0852 | 0.248 | 0.0445 | 0.107 | -0.224 | 0.694 | 0.783 | 0.945 | 0.0648 | 0.29
ATCTCTAGGTAAAGTTCAGTTAAAGATCGATAGA | 1.31 | 2.28 | 1.98 | 1.67 | 1.22 | 2.39 | 3.27 | 4.32 | 2.38 | 3.95
ATCTCTAGGTAACAAGTTCAGAGAAAGAGAGGAC | 0.853 | 0.957 | 0.71 | 0.814 | 0.838 | 1.67 | 1.71 | 2.04 | 0.949 | 1.76
TCATATAGGTAAACAGCTGAAAGTCCGTAAGTTA | 1.09 | 0.759 | 0.185 | 0.758 | -0.215 | 1.37 | 0.75 | 2.36 | 3.9 | 3.19
CTCGAAAGCTCGGTTGAGGTGAGTATACGGATAA | -0.222 | -0.554 | -0.444 | -0.393 | -0.608 | -0.294 | -0.189 | -0.312 | -0.328 | -0.403
CCTACTGGGCCATTTAGAGGTCATTGATCATATG | 2.82 | 4.87 | 8.57 | 3.98 | 0.803 | 3.78 | 2.24 | 3.15 | 0.977 | 2.11
GGAACGAGGGCAAGTTGCTAGCAGAGTTTGATGG | 0.687 | 0.359 | -0.44 | 0.0629 | -0.392 | 1.48 | 0.841 | 1.04 | -0.453 | 0.0808
CGAACTAGGTCATCCTGGACAGTGAATACATTGA | 4.25 | 2.46 | 0.715 | 2.21 | 0.266 | 4.76 | 7.88 | 6.36 | 3.97 | 5.92
GCGGCTAGGTCAACTGATGGTCAGCTAAAGCTCG | 4 | 2.78 | 0.177 | 1.99 | -0.808 | 3.56 | 2.23 | 2.36 | 0.0288 | 1.44
GATACAGGGTAAAGGCCAGAGTACGCGTATTGAT | 0.103 | -0.0959 | -0.132 | 0.0218 | -0.658 | 2.46 | 4.52 | 5.45 | 3.7 | 5.48
CCTACTGGGCCATTCAGAGGTCATTGCTCATATG | 2.76 | 4.37 | 6.67 | 3.6 | 0.398 | 3.57 | 1.99 | 2.92 | 0.777 | 2.16
